Sampled rows, rich in hits. Any-hit rate of the full collection: about 5.9%.
Rtt109 Vps75: inhibitors of Candida albicans Rtt109/Vps75 histone acetyltransferase. Q5AAJ8. purified Rtt109/Vps75, ThioGlo CoA-SH fluorescence, 4 h. inhibition, % at 34.9 µM. 330,000 tested, 0.16% active. AID 540336;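 active = inhibition of at least 50% in every replicate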
PRMT1 inh: inhibitors of human PRMT1; Q99873; recombinant PRMT1, activity-based probe fluorescence polarization; inhibition, % at 2.79 µM; 370,000 tested, 1.3% active; AID 652257;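 active = inhibition above about 21% made by adding two undisclosed values, limit read from the data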
LANA-H2B inh: blocks KSHV LANA binding to histone H2A/H2B | AID 2629 | 320,000 tested, 0.6% active | inhibition, % (test concentration not listed) | cell-free LANA-H2A/H2B peptide, fluorescence polarization; in the data active = inhibition mostly above about 10%, no sharp cut-off; inactive = mostly below about 6.7%
ABHD5-PLIN5 inh: blocks binding of human ABHD5 to perilipin-5; 360,000 tested, 0.78% active; Split G. princeps luciferase complementation, luminescence, 4 h; Q00G26+Q8WTS1; inhibition, % at 4 µM;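 active = inhibition above the mean inhibition across every tested compound plus 3 SD, cut at about 22% in these data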;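 note: 0% = DMSO only wells and the 100% control is not disclosed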
rCAG binder: molecules binding r(CAG) RNA repeats; inhibition, % at 3 µM; 370,000 tested, 1.3% active; r(CAG) RNA repeat, TO-PRO-1 dye displacement fluorescence; AID 651821;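 active = inhibition above the plate cutoff, the mean of all test compounds on that plate plus 3 SD, cut at about 35% in these data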;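 note: 0% = DMSO alone and 100% = 100 µM mitoxantrone as full dye displacement; higher means more dye released from RNA so lower well fluorescence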
ALR H2O2 inh: human ALR oxidase inhibition via reduced H2O2. P55789. purified ALR, DTT oxidation, H2O2 HRP-luminol luminescence. inhibition, % (concentration not given with the values). 290,000 tested, 3.8% active. AID 485317;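 active = mean replicate inhibition above about 79%, with every replicate also reaching it, limit read from the data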
Target sequence (P55789 whole entry, looked up): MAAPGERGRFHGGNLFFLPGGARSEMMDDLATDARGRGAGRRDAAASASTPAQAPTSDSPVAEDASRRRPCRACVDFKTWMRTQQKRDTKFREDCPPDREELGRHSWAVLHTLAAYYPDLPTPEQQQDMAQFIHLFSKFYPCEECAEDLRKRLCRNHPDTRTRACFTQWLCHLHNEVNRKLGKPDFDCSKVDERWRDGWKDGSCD
Numbers without * were called inactive; i = inactive; nt = no result shown; + = active, no number.

SMILES	Rtt109 Vps75	PRMT1 inh	LANA-H2B inh	ABHD5-PLIN5 inh	rCAG binder	ALR H2O2 inh
CCCc1[nH]c2ccc(C(=O)OC)cc2c1CCC	2.5	-0.8	-1.2	-6.7	-3.4	0.1
CCc1c(C)c2cc(Cl)c(O)c(CN3CCCCC3)c2oc1=O	i	-2.9	2.2	2.9	-0.3	98.3*
O=C(N/N=C/c1ccccn1)c1cc(-c2cccc3ccccc23)n[nH]1	nt	-1.9	0.4	0.8	2.9	-2.0
Cc1cc(SCC(=O)c2ccccc2)nc(=O)[nH]1	-22.7	24.7*	3.1	-29.2	9.5	nt
CCC(=O)OC1(C)C(=O)C=C2C=C(C3CC3)OC=C2C1=O (centres undefined)	-3.0	22.6*	-0.7	4.8	10.4	nt
Cc1cccc(Cn2cc(COC(=O)NCCc3c[nH]c4ccccc34)nn2)c1	nt	-0.3	nt	nt	5.3	nt
Cc1cc(C)c(O)c(-c2cc(C(=O)Nc3cccnc3)[nH]n2)c1	-4.1	-0.2	3.4	-0.5	5.0	97.9*
Cc1cccc(COC(=O)Nc2ccc(NC(=O)c3ccccc3Cl)cc2)c1	2.2	3.1	4.1	4.5	8.8	3.6
Cn1c(SCC(=O)NC2CCCCC2)nnc1-c1cccnc1	54.5*	-0.5	13.9	-2.7	-2.1	nt
COc1ccc(-c2nc(CS(=O)CC(=O)NCCCN3CCCC3)c(C)o2)cc1OC (centres undefined)	10.9	2.0	-1.5	-4.3	0.1	98.8*
CCc1c(O)nc(SCC(=O)Nc2ccccc2C)[nH]c1=O	3.8	13.9	5.7	0.4	2.3	99.1*
CCc1c(O)nc(SCC(=O)c2ccccc2)n(-c2ccccc2)c1=O	-9.9	23.7*	-0.4	5.6	4.5	99.0*
CCn1c(=Nc2ccc(N3CCOCC3)cc2)ccc2ccccc21	-8.6	-2.7	-2.1	0.9	0.0	66.8
COc1ccc(C2c3[nH]c4ccccc4c3C[C@H]3C(=O)N(CCCO)CC(=O)N23)c(OC)c1 (some centres undefined)	-4.5	3.5	7.0	5.5	1.6	98.8*
CC1(C(=O)NS(=O)(=O)c2ccccc2Cl)CCN1C(=O)Cc1ccc(Cl)cc1Cl (centres undefined)	nt	-2.6	nt	-1.5	23.2	nt
CCc1cccc(Nc2cc(C)n(-c3cccc(CC)c3)c(=O)c2)c1	nt	-3.0	nt	nt	1.6	nt
O=C1CSC(c2ccc(Cl)cc2)N1c1cccnc1 (centres undefined)	4.0	-1.5	-3.5	1.8	-4.7	98.3*
O=[N+]([O-])c1ccccc1CNc1ccc(F)c(Cl)c1	5.6	0.7	4.0	-3.2	4.3	nt
CCOC(=O)C1(C)CCCN1C(=O)c1ccccc1F (centres undefined)	nt	-4.8	nt	6.1	-0.1	nt
COC(=O)[C@]12C[C@H](CC(=O)NCC34CC5CC(CC(C5)C3)C4)C(=O)N(Cc3ccccc3)C1=C[C@H](COCc1ccccc1)O[C@@H]2C	nt	2.4	nt	nt	9.9	nt
c1cc(C2OCCO2)cs1	nt	-2.0	nt	3.5	2.9	nt
N#CC(C#N)=CNc1cccnc1	43.4	0.5	1.7	-2.4	-2.0	2.2
CC1(C)C(C(=O)O)N2C(=O)C(NC(=O)Cc3ccccc3)C2S1=O (centres undefined)	2.7	22.9*	6.0	-9.8	1.4	-5.0
O=C(NC(=S)Nc1ccc(F)c([N+](=O)[O-])c1)c1ccccc1F	0.8	33.0*	-0.9	-5.1	5.4	22.0
COc1ccc(NC(=S)Nc2ccc(S(N)(=O)=O)cc2)c(OC)c1	-1.4	1.2	-2.0	-0.8	-0.7	5.2
SMILES	Rtt109 Vps75	PRMT1 inh	LANA-H2B inh	ABHD5-PLIN5 inh	rCAG binder	ALR H2O2 inh
COc1ccc(C(=O)N2CCCC(Nc3ccc(F)cc3)C2)c(OC)c1 (centres undefined)	-10.9	1.7	7.7	9.7	-4.5	98.4*
CCCC1CCC2(CCC(=O)N2CCC#N)CC1 (centres undefined)	nt	-1.6	nt	nt	-1.4	nt
CCCCCCCCN1C(=O)[C@@H](CC(=O)NCc2ccccc2)C[C@@]2(C(=O)OC)C1=C[C@H](C(C)C)O[C@@H]2C1CC1	nt	-1.9	nt	nt	11.3	nt
CCNc1c2c3c(cccc3n(C)c1=O)C(=O)c1ccccc1-2	nt	nt	44.2*	nt	nt	-8.7
O=C(CN1CCN(c2ccccc2F)CC1)c1ccc(O)c(O)c1	-7.2	16.7	-2.4	-11.9	2.6	99.0*
Cc1ccc(O)c(Sc2cc(C)ccc2O)c1	22.8	3.0	-1.0	-11.4	12.1	98.7*
